# According to PubChem BioAssay:
# The source made the active and inactive calls. Unless noted, no rule for the calls is given here.
# Assays:
# [1] = HepG2 liver cancer cell viability effects, profiling panel, resazurin fluorescence, 24 h, PK04 Diversity Set (AID 1172); conditions: higher = more signal
# [2] = basal S. cerevisiae growth modulation, no modifier, primary screen, OD600, strain BY4716, 24 h, basal condition (AID 1173); conditions: OD600, 24 h, higher = more signal, called active from +8 up or from −8 down
# [3] = MM1S myeloma cell viability, profiling panel, resazurin fluorescence, basal, 24 h, PK04 Diversity Set (AID 1174); conditions: higher = more signal, called active from +8 up or from −8 down;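 also: MM1S multiple myeloma cell line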
# [4] = molecular target: Dihydroorotate dehydrogenase (quinone), mitochondrial (Plasmodium falciparum (isolate 3D7)) (UniProt Q08210); assay: PfDHODH enzyme inhibitors, primary screen, biochemical, C-terminal His tag, absorbance 600 nm (AID 1175); conditions: DCIP absorbance 600 nm, higher = more signal, called active from +8 up or from −8 down;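 also: recombinant parasite enzyme with a five histidine tag at its C terminus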
# [5] = P. aeruginosa biofilm formation inhibitors, primary screen, strain PAO1, LB-PBS medium, absorbance 600 nm (AID 1176); conditions: P. aeruginosa PAO1 growth/biofilm, A600, 12 h; higher = more signal
# [6] = S. cerevisiae RM11-1a growth modifiers, primary screen, strain RM11-1a, OD600, basal, 24 h (AID 1177); conditions: OD600, 24 h, higher = more signal, called active from +8 up or from −8 down;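 also: cultures grown under basal conditions with no added stressor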
# [7] = E. coli acrAB mutant growth effects, primary screen, E. coli filamentation inducers, strain DRC39, OD650, 24 h (AID 1178); conditions: higher = more signal, called active from +8 up or from −8 down;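 also: growth measured as culture turbidity by optical density at 650 nm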
# [8] = E. coli acrAB mutant growth effects, primary screen, E. coli filamentation inducers, strain DRC39, OD650, 48 h (AID 1179);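 also: screen aims at cell division blockers that make cells filament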; conditions: E. coli DRC39 delta-acrAB growth, higher = more signal, called active from +8 up or from −8 down
# [9] = RPMI8226 myeloma cell viability, profiling panel, resazurin fluorescence, basal, 24 h, PK04 Diversity Set (AID 1180); conditions: higher = more signal;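 also: RPMI8826 multiple myeloma cell line at 5000 cells per well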
# [10] = molecular target: E3 ubiquitin-protein ligase XIAP (Homo sapiens) (UniProt P98170); assay: XIAP binders, primary screen, biophysical, small-molecule microarray, fluorescence 635 nm (AID 1181); conditions: small-molecule microarray binding, higher = more signal;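 also: score merges 667 nm emission and signal to noise over triplicate slides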
# [11] = test system: XIP peptide (Xip251-270) binding; assay: small-molecule binders of XIP peptide, primary screen, biochemical, small-molecule microarray, fluorescence 635/667 nm, 0.1 µg/mL protein (AID 1182); conditions: fluorescent protein binding, 635 nm, higher = more signal, called active from +8 up or from −8 down
# XIP peptide (Xip251-270) = assay: small-molecule binders of XIP peptide, primary screen, biochemical, small-molecule microarray, fluorescence 635/667 nm, 0.5 µg/mL protein (AID 1183); conditions: small-molecule microarray binding, fluorescence 635 nm; higher = more signal
# [12] = Plasmodium falciparum growth inhibition, primary screen, strain 3D7, DAPI fluorescence, 100 nL (AID 1184);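 also: parasites grown inside human red blood cells in medium with human serum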; conditions: P. falciparum 3D7 growth, 3 d, higher = more signal
# [13] = molecular target: Homeobox protein Hox-A13 (Mus musculus) (UniProt Q62424); assay: inhibitors of HoxA13-DNA binding, primary screen, biochemical, fluorescence polarization, labeled oligonucleotide (AID 1185); conditions: 15 min, higher = more signal, called active from +8 up or from −8 down
# [14] = inhibitors of hydroxyurea-induced Chk1 phosphorylation, primary screen, imaging, HeLa, phospho-Chk1 antibody, percent positive cells (AID 1186); conditions: hydroxyurea-induced phospho-Chk1 immunofluorescence imaging, higher = more signal
# [15] = inhibitors of hydroxyurea-induced Chk1 phosphorylation, primary screen, imaging, HeLa, phospho-Chk1 nuclear intensity (AID 1187); conditions: hydroxyurea-induced phospho-Chk1 immunofluorescence imaging, higher = more signal
# Sequence of Homeobox protein Hox-A13 (Mus musculus) (Q62424 whole entry, looked up): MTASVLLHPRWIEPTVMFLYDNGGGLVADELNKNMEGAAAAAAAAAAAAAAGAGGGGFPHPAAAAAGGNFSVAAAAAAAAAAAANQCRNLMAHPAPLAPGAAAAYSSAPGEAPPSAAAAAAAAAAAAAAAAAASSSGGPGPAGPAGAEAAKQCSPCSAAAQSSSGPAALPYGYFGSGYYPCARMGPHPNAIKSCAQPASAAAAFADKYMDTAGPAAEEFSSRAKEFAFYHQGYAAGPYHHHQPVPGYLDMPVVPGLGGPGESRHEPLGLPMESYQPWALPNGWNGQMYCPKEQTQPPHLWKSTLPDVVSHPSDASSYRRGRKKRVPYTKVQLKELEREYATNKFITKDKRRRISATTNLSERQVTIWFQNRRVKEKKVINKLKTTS
# Sequence of Dihydroorotate dehydrogenase (quinone), mitochondrial (Plasmodium falciparum (isolate 3D7)) (Q08210 whole entry, looked up): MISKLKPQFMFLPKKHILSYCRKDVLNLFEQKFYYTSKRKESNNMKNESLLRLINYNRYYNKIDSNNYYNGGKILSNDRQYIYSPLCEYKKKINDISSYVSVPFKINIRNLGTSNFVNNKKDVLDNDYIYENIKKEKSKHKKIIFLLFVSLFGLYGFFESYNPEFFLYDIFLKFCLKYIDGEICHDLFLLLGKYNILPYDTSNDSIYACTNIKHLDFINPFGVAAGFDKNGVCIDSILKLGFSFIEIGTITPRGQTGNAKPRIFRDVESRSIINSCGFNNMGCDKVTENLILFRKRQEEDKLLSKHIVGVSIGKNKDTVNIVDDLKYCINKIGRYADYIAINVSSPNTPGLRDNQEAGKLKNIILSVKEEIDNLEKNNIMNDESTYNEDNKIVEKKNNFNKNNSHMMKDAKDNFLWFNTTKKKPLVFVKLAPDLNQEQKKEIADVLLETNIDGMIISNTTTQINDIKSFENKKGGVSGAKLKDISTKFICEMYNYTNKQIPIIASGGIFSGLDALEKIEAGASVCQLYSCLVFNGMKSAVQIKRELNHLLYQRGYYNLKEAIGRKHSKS
# Sequence of E3 ubiquitin-protein ligase XIAP (Homo sapiens) (P98170 whole entry, looked up): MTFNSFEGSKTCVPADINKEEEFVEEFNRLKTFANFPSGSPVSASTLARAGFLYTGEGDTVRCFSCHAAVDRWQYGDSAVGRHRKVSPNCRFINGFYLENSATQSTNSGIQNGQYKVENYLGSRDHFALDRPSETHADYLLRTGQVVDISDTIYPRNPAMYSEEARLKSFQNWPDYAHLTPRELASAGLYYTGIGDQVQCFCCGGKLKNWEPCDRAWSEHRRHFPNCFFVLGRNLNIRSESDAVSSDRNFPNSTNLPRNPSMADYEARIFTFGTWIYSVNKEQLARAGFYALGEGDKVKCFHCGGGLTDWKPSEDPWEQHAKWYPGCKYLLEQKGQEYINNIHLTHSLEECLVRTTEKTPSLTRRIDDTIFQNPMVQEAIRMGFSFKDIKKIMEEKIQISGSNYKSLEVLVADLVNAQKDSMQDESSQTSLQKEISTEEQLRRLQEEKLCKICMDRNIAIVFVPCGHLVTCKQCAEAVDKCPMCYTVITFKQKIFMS
SMILES,z-score [1],z-score [2],z-score [3],composite z-score [4],z-score [5],z-score [6],z-score [7],z-score [8],z-score [9],composite z-score [10],composite z-score [11],composite z-score (XIP peptide (Xip251-270)),z-score [12],z-score [13],z-score [14],z-score [15]
CC1CC/C=C\[C@H]2OC34C=CCN(c5ccc6ccccc6c5)C(=O)[C@H]3N(C(C)CO)C(=O)[C@@H]4C2C(=O)O1 (some centres undefined),-0.0727,-0.36 (inactive),-0.304 (inactive),0.631 (inactive),-0.236 (inactive),0.853 (inactive),0.0825 (inactive),0.509 (inactive),0.762,-0.208,-0.0371 (inactive),-0.691,-0.338,-4.97 (inactive),0.0352 (inactive),-0.228 (inactive)
COCCCN1C(=O)[C@@]2(c3ccc([N+](=O)[O-])cc3)CC(=O)N(CC34CC5CC(CC(C5)C3)C4)[C@@H]2c2ccc(CO)cc21,-0.35,1.09 (inactive),-0.566 (inactive),-6.02 (inactive),0.792 (inactive),0.0202 (inactive),0.2 (inactive),0.334 (inactive),-0.79,0.113,0.264 (inactive),0.578,-0.243,-0.113 (inactive),-0.313 (inactive),-0.793 (inactive)
COc1ccc([Si](C)(C)[C@H]2[C@H](CCO)O[C@@]3(C(=O)N(Cc4cccc(N(C=O)c5ccccc5)c4)c4ccccc43)[C@@H]2C)cc1,-1.85,1.27 (inactive),-3.37 (inactive),0.105 (inactive),1.45 (inactive),4.32 (inactive),1.61 (inactive),1.41 (inactive),-3.77,0.203,0.293 (inactive),0.665,-2.57,-0.557 (inactive),-1.73 (inactive),-0.831 (inactive)
C=CC[C@@]1(C(=O)N(C)C)N=C(c2ccc(OCCCO)cc2)O[C@@H]1c1ccccc1CN=[N+]=[N-],-0.0494,-0.266 (inactive),-0.138 (inactive),0.59 (inactive),-0.345 (inactive),0.586 (inactive),0.159 (inactive),0.374 (inactive),-0.368,-0.163,0.161 (inactive),0.774,-2.33,-4.32 (inactive),-0.274 (inactive),-0.052 (inactive)
